The values below come from PubChem BioAssay AID1981 (Southern Research Specialized Biocontainment Screening …, 2009).

Molecules are shown by their SMILES. The campaign covered roughly 2,200 compounds. About 480 (22%) were called active. Only a sample is shown. Potency and affinity values are given separately. Values without a mark were called inactive. The rule behind the calls is not given here.

A short description of the test: S. Typhimurium GFP fluorescence modified counterscreen for PhoP regulon inhibitor project dose response (AID 1981).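 Note: 0% = induced DMSO wells and 100% = uninduced wells.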 The conditions noted are these: 4 h; series mostly up to 150 µM; inhibition: at the top concentration.
Turning to `Nn1c(COc2cccc(Br)c2)nnc1SCC(=O)N1CCc2ccccc2C1`, the “inhibition” value is -19.6%.
Under `CCCc1cc(=O)oc2cc(OCC(=O)N3CCc4ccccc43)ccc12` stands -17.5%.
Then `O=[N+]([O-])c1cccc(CN(CCO)Cc2ccccc2)c1`, with 2.79%.
Then `COCCNC(=O)c1ccccc1NS(=O)(=O)c1ccc(Br)s1`, with -10.8%.
In the case of `CCOc1ccc(OCc2ccc(C(=O)N3CCc4ccccc4C3)o2)cc1`, the “inhibition” value was 2.33%.
Under `O=C(OCc1nnc(-c2ccccc2)o1)c1ccc(S(=O)(=O)NCc2ccco2)cc1` stands -7.31%; under `COc1ccc(Cl)cc1NC(=O)C(C)OC(=O)c1ccc(NS(=O)(=O)c2ccc3[nH]c(=O)[nH]c3c2)cc1` (configuration not stated), 33.5%.
Under `O=C(C(=O)N1CCc2ccccc2C1)N1CCc2ccccc2C1` stands -2.68%.
On to `c1ccc2c(c1)CCN(c1ncnc3c1[nH]c1ccccc13)C2`, for which the “inhibition” value was 5.41%.
Take `CC(C)(C)c1ccc(C(=O)NC(=S)NCc2cccnc2)cc1`: the “inhibition” value was -9.06%.
As to `CCn1c2ccccc2c2cc(NC(=O)C(C)Oc3ccccc3)ccc21` (configuration not stated), the “inhibition” value was -7.23%.
For `O=C(NCc1cn2ccsc2n1)Nc1ccc(Cl)cc1`, the “inhibition” value was 2.35%.
Then `O=Cc1cn(Cc2ccccc2[N+](=O)[O-])c2ccccc12`, with -16.4%; and `COCCNC(=O)c1ccc(C(=O)NCCOC)s1`, with -3.43%; and `C/C(=C\c1ccco1)C1Nc2cccc3cccc(c23)N1`, with 26.3%.
With `Cc1ccc(C(=O)NCC(=O)NCC(=O)OCC(=O)c2ccc([N+](=O)[O-])cc2)cc1`, the “inhibition” value was 5.29%.
Then `CCCCn1c(-c2ccccc2)nc2c(=O)n(C)c(=O)[nH]c21`, with 0.02%; and `O=C(Cn1nc(Cl)nc1Cl)c1ccc2c(c1)OCCO2`, with -23.9%; and `Cc1ccc2c(c1)C1CN(C)CCC1N2C(=O)COc1ccc(S(=O)(=O)N2CCOCC2)cc1` (configuration not stated), with -9.64%.
Under `N#Cc1ccc(CSc2nnc(-c3ccncc3)n2CCc2ccccc2)cc1` stands -2.17%.
Under `O=C(Nc1ccsc1C(=O)NC1CCCCC1)c1ccccc1` stands -6.29%; under `O=C(Nc1ccccn1)NC1CCCCC1`, -21.8%; under `COc1ccc(-c2ccc(-c3noc(-c4cccs4)n3)c(OC)n2)cc1`, 11.8%.
Regarding `CCn1cc(C(C)(C)C)c(C#N)c1NC(C)=O`, the “inhibition” value was 15.8%.
On to `Cc1[nH]n(-c2ccccc2)c(=O)c1-c1ccc(Cl)cc1`, for which the “inhibition” value was 11.1%.
Consider `Cc1c(C(c2cccc([N+](=O)[O-])c2O)c2c(C)n(C)n(-c3ccccc3)c2=O)c(=O)n(-c2ccccc2)n1C`, for which the “inhibition” value is 1.78%.
Regarding `O=C(CCNS(=O)(=O)c1cccc2nsnc12)NCc1cccs1`, the “inhibition” value is 8.47%.
As for `CCOC(=O)C1=C(C)NC(SCc2cc(=O)[nH][nH]2)=C(C#N)C1c1cccs1` (configuration not stated), the “inhibition” value was -1.12%.
In the case of `COc1ccc(N2C(=O)C3CCCN3C2c2cccc(C)c2)cc1Cl` (configuration not stated), the “inhibition” value was -1.71%.
Under `COc1nccnc1NS(=O)(=O)c1ccc(NC(=S)NC(=O)c2cccnc2)cc1` stands -4.58%.
As for `COc1cc(OC)c(C(=O)Nc2ccc(S(=O)(=O)Nc3ncccn3)cc2)cc1OC`, the “inhibition” value was -1.93%.
Then `Cc1ccn2cc(CSc3ccccc3N)nc2c1`, with -21.6%; and `Cc1cccc2cc(C#N)c(N3CCN(C)CC3)nc12`, with -17.3%; and `CCOC(=O)N1CCN(C(=O)C(NC(=O)c2ccc(CC)cc2)C(C)C)CC1` (configuration not stated), with -18.7%.
Under `COc1c(Cl)cnn(-c2ccc(C)cc2)c1=O` stands 5.85%; under `O=C(CSCc1ccccc1)N/N=C/c1ccccc1OCc1ccccc1`, -1.35%.
`O=C(CN1CC(c2ccccc2)CC1=O)N/N=C/c1cc(Br)ccc1O` (configuration not stated): the “inhibition” value is 37.5%.
Consider `CC(C)(C)c1ccc(C2CC2C(=O)N/N=C\c2cc3ccccc3nc2Cl)cc1` (configuration not stated), for which the “inhibition” value is -2.95%.
`CC(C)c1ccc(C2NC(=O)NC3=C2CCc2ccccc23)cc1` (configuration not stated): the “inhibition” value was -9.82%.
In the case of `O=C(NC1CCCCC1)C(c1ccncc1)N(CC1CCCO1)C(=O)C(F)(F)F` (configuration not stated), the “inhibition” value is -3.18%.
`COc1ccc(Nc2nc(NCc3ccco3)nc(N/N=C/c3ccccc3Cl)n2)cc1`: the “inhibition” value was -2.36%.
Under `CCOc1ccc(NC(=O)c2ccc(NC(=O)COC(=O)Cc3ccccc3)cc2)cc1` stands 7.61%.
Then `Cc1ccc(NC(=S)NC(NC(=O)c2ccco2)C(Cl)(Cl)Cl)cc1` (configuration not stated), with 0.18%.
In the case of `O=C(c1ccccc1)c1c2c(cc3sc4ccccc4[n+]13)-c1cccc3cccc-2c13`, the “inhibition” value is 18%.
Under `CN1C(=O)CC(P(=O)(c2ccccc2)c2ccccc2)N(C)C1=O` (configuration not stated) stands -0.81%; under `COc1ccc(N2C(=O)CC(Sc3nc(C)c4c(n3)CCCC4)C2=O)cc1` (configuration not stated), -5.07%; under `COC(=O)c1cc(C#N)c(Oc2ccc(F)cc2)nc1C`, -11.3%.
Take `Nc1nc2ccccc2n1/N=C/c1ccc(-c2ccccc2)o1`: the “inhibition” value is 5.57%.
On to `CN(C)CCCN(C(=O)CCc1ccccc1)c1nc2ccc(Cl)cc2s1`, for which the “inhibition” value was -0.98%.
On to `c1ccc(C2(CNc3ccccn3)CCCC2)cc1`, for which the “inhibition” value is -0.33%.
For `Cc1ccc(-n2ncc3c(N4CCN(c5ccccc5)CC4)ncnc32)c(C)c1`, the “inhibition” value is 0.31%.
Then `O=C(CC1SC(=NCc2ccccc2)NC1=O)Nc1ccccc1` (configuration not stated), with -21.5%; and `Cc1nn(C)c(C)c1S(=O)(=O)N1CCC(C(=O)NC2CCCCC2)CC1`, with -14.5%.
Take `COc1cc(NC(=O)CSc2nnnn2Cc2ccc3c(c2)OCO3)cc(OC)c1`: the “inhibition” value is 7.32%.
Turning to `Cc1ccc(N)cc1-n1c(C)ccc1C`, the “inhibition” value is -4.71%.
Under `CC(C)(C)c1ccc(C(=O)Nc2ccc(C=C(C#N)C#N)cc2)cc1` stands -4.47%.
For the compound `COCCSc1ccccc1C(=O)NCC1CCCO1` (configuration not stated), the “inhibition” value was 0.94%.
Consider `Cn1c(NCc2cc(Br)ccc2O)nc2ccccc21`, for which the “inhibition” value was -8.36%.
Take `O=S(=O)(Nc1ccc2c(c1)nc1n2CCN(Cc2ccccc2)C1)c1ccc(Cl)cc1`: the “inhibition” value is 4.42%.
Then `C=CCn1c(SCc2c(C(=O)OC)sc(N)c2C(=O)OC)nnc1-c1ccc(Cl)cc1`, with 3.35%; and `CCC(CC)C(=O)NCCc1ccc(OC)cc1`, with -19.9%.
`O=C(Cn1cnc2ccccc2c1=O)NCc1ccco1`: the “inhibition” value is -7.91%.
Then `CC(=O)NCCOc1c(C)cc(S(N)(=O)=O)cc1C`, with -20.7%; and `C=CCOc1ccc(CNc2nn[nH]n2)cc1`, with -9.95%; and `COC(=O)Cc1c(C)nc2nc(NCc3ccc(Cl)cc3)[nH]n2c1=O`, with -1.93%.
For the compound `CN(C)C(=O)On1c(-c2ccccc2)nc2ccc(Cl)cc21`, the “inhibition” value was -2.41%.
Then `CC(C)N(Cc1nc(-c2ccccc2)no1)C(=O)CN(C)S(=O)(=O)c1ccccc1`, with -24.6%; and `Cc1ccc(Nc2cc(C)nc3nc(C)nn23)cc1`, with -1.42%; and `COc1ccc(Nc2nnc(SCc3cn4c(C)cccc4n3)s2)cc1`, with 14.2%.
Under `CCOC(=O)N1CCN(S(=O)(=O)c2ccc(C(=O)NNc3nc4cc(C)cc(C)c4s3)cc2)CC1` stands 37.6%; under `Cc1ccc(Nc2nc(Cl)nc(N(C)C#N)n2)cc1`, -6.75%; under `Cc1ncc(C23CC4CC(CC(C4)C2)C3)[nH]1`, 1.02%.
Take `CCN(CC)c1nc2n(c(=O)n1)CCO2`: the “inhibition” value was -7.1%.
Then `COc1ccc2c(c1)cc1n2CCN2CCCN=C12`, with -2.25%.
Then `C=CCSC1=Nc2sccc2C2=NC(=O)CN12`, with 4.53%; and `COc1ccc(NC(=O)CSc2nccn2-c2ccccc2)cc1`, with -10.3%; and `O=C(/C=C/c1ccc2c(c1)OCO2)N1CCN(c2ccccc2F)CC1`, with -4.1%.
Then `OC(COCc1cccs1)CN1CCN(c2ccccn2)CC1` (configuration not stated), with -9.12%.
Turning to `N#Cc1c(-c2ccco2)cc(-c2ccc(F)cc2)nc1N`, the “inhibition” value was 3.02%.
Then `CN1CCN(S(=O)(=O)c2ccc(N)cc2)CC1`, with -0.53%; and `CC(C)(C)c1ccc(-c2n[nH]c(=S)n2/N=C/c2ccncc2)cc1`, with -4.8%; and `CC(Cl)C(=O)NNc1cccc(Cl)n1` (configuration not stated), with 1.81%.
Then `Cc1nc(N2CCN(Cc3ccc4c(c3)OCO4)CC2)nc2c1C(=O)CC(c1ccco1)C2` (configuration not stated), with -18.7%.
For the compound `CCc1ccc(C(c2c(C)nn(-c3ccccc3)c2N)c2c(C)nn(-c3ccccc3)c2N)cc1`, the “inhibition” value was 11.2%.
As for `O=C(NCc1ccccn1)c1cn(-c2ccccc2)nc1-c1ccc(Cl)cc1`, the “inhibition” value was -4.89%.
`O=C(OCc1ccccc1)c1cn(-c2ccccc2)nc1-c1ccncc1`: the “inhibition” value is -0.69%.
Regarding `O=C(COC(=O)c1cn(-c2ccccc2)nc1-c1ccccc1)c1cccc([N+](=O)[O-])c1`, the “inhibition” value was -14.3%.
Then `O=C(c1ccc(F)cc1)C(CN1CCOCC1)c1ccccc1` (configuration not stated), with 21.6%; and `O=C(NCc1ccccn1)Nc1cccc(Cl)c1`, with -8.94%; and `COCCNCCOc1ccccc1-c1ccccc1`, with -1.68%.
Turning to `COc1cc(OC)c(NC(=O)Nc2ccc(OC)c(OC)c2)cc1Cl`, the “inhibition” value is -16.1%.
Then `Cc1ccc2cc(CN(CCO)Cc3nnnn3Cc3ccc(F)cc3)c(=O)[nH]c2c1`, with 0.75%; and `CCOC(=O)C(NS(=O)(=O)c1ccccc1)(C(F)(F)F)P(=O)(OCC(C)C)OCC(C)C` (configuration not stated), with -13.7%; and `Cc1cc2cc(CNS(=O)(=O)c3ccc4ccccc4c3)ccc2n1C`, with 37.5%.
In the case of `O=C(c1ccccc1)c1coc2ccc(O)c(Cl)c12`, the “inhibition” value is -10.4%.
Then `CC(C)CNC(=O)c1ccc(COc2ccc(Cl)cc2Cl)o1`, with -5.81%; and `C#CCOc1ccc(Cl)cc1/C=N/O`, with 16.2%; and `Cc1ccc(SC(c2ccc(C)cc2)C(Cn2cncn2)C(=O)c2ccccc2)cc1` (configuration not stated), with 3.76%.
Under `Cc1cccc(NC(=S)NC(NC(=O)c2ccco2)C(Cl)(Cl)Cl)c1` (configuration not stated) stands -18.9%; under `CCOC(=O)C1=C(C)N=c2s/c(=C\c3ccncc3)c(=O)n2C1c1ccc2c(c1)OCO2` (configuration not stated), 21.9%.
Take `CCOc1ccc(S(=O)(=O)NNC(=S)Nc2ccc(Br)cc2)cc1`: the “inhibition” value was 11.2%.
As for `CCOC(=O)c1c(NC(=O)COc2ncnc3ccccc23)sc(C)c1CC`, the “inhibition” value was 1.74%.
Under `O=C1C(Nc2ccccc2)=C/C(=N/S(=O)(=O)c2cccs2)c2ccccc21` stands 21.6%; under `Cc1cc(C)c2cc(CN(Cc3cccnc3)C(=O)c3ccc(F)cc3)c(Cl)nc2c1`, 4.89%.
Under `COc1ccc(C(C)=O)c2c(O)cccc12` stands 2.41%.
Then `CCN(CC)CCNC(=O)c1cn(CC)c2cc(N3CCN(C(=O)c4ccco4)CC3)c(F)cc2c1=O`, with 29.5%; and `CN(C)CCNC(=O)c1ccc(COCC(F)(F)F)cc1`, with 5.66%; and `COc1ccc(S(=O)(=O)N2CCN(C(=O)c3c(C)nn(-c4ccccc4)c3Cl)CC2)cc1`, with -6.66%.
Turning to `Cn1c(-c2ccc3c(c2)OCO3)cnc1NCc1cccc(Cl)c1`, the “inhibition” value is 3.03%.
As for `O=C(NCCN1CCOCC1)c1ccc2ccccc2c1`, the “inhibition” value was -7.47%.
As for `O=C(Cc1ccccc1)NCc1ccc(F)cc1`, the “inhibition” value is -4.57%.
Then `Fc1ccccc1CCNCc1cccc(Cl)c1Cl`, with -9.53%.

One may read the inhibition as the relative decrease from the control value, in per cent.
